Only some compounds are listed: those with a hit (about 3.5% of all), similar ones and a draw of the others.
TMEM16A act: mouse TMEM16A channel activation, primary screen | Q8BHY3 | HEK293 TMEM16A/YFP-H148Q/I152L, iodide quench fluorescence; hits give low values | B-score at 10 µM | 0.3% of 340,000 active | AID 623877;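 active = fluorescence-ratio B-score plate-corrected deviation score at least 3 library SD below zero, with starting fluorescence score within 5 deviations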;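 note: channel opened by trigger with iodide after compound preincubation; score built on the fluorescence ratio of max minus min over baseline; more negative score means more quench and so TMEM16A activation or potentiation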
Kir21 inh: inhibitors of mouse Kir2.1 inward-rectifier potassium channel. 0.85% of 310,000 active. AID 1672. HEK293-Kir2.1, FluxOR thallium flux fluorescence; hits give low values. B-score at 10 µM;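 active = fluorescence ratio B-score at or below minus 3 SD of library scores, with starting-brightness B-score within 2 SD, cut at about -4.2 in these data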;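 note: channel flux triggered by added potassium and thallium sulfate stimulus; B-score of peak minus minimum fluorescence over baseline after thallium stimulus; more negative B-score means stronger Kir2.1 block with less thallium influx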
KCNK9 inh: blocks the human KCNK9 two-pore domain potassium channel; HEK293 KCNK9, FluxOR thallium flux fluorescence; hits give low values; B-score at 10 µM; 1.2% of 310,000 active; AID 488922;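 active = ratio B-score over 3 SD below the library mean, with starting fluorescence within 5 SD of its mean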;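 note: negative B-score means less thallium flux so channel inhibition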
KCNK3 block: human KCNK3 channel inhibition, primary screen; B-score at 10 µM; O14649; 0.84% of 340,000 active; CHO-KCNK3 thallium flux, FluxOR fluorescence; hits give low values; AID 602410;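 active = B-score under library mean minus 4 SD, starting fluorescence ratio at most library mean plus 5 SD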;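 note: more negative B-score means stronger inhibition of thallium flux through KCNK3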
ANO1 block: mouse TMEM16A channel inhibition, primary screen. 1.2% of 310,000 active. Q8BHY3. HEK293 TMEM16A/YFP iodide influx fluorescence, ionomycin. normalized B-score (activity score, 25-100; higher = stronger inhibition) at 10 µM;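 active = ratio plate-corrected score three or more library SD toward inhibition, starting fluorescence score within five deviations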;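 note: score derived from kinetic fluorescence span divided by baseline fluorescence per well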
KCNK9 inh conf: human KCNK9 inhibitor confirmation. shares compounds with KCNK9 inh. HEK293 KCNK9 cells, FluxOR thallium flux fluorescence. inhibition, % at 10 µM. 43% of 4,900 active. AID 492992;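 active = thallium signal inhibited by more than 5 SD of the compound-free buffer control wells, on both duplicate plates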
Kir2-1 spec: mouse Kir2.1 off-target activity of KCNK9 modulators; shares compounds with KCNK9 inh; Kir2.1 cells, FluxOR thallium flux fluorescence; inhibition, % at 10 µM; 4% of 4,900 active; AID 492993;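 active = thallium signal drop more than 5 SD beyond the mean of the no-compound control wells, seen in both duplicate plates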;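 note: signal is fluorescence rise after thallium addition divided by baseline fluorescence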
KCNK9 uninduced: non-induced cell nonspecific activity of KCNK9 modulators. AID 492997. 40% of 4,900 active. non-induced KCNK9-HEK293, FluxOR thallium flux. shares compounds with KCNK9 inh. inhibition, % at 10 µM;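 active = thallium signal drop beyond 5 SD of the untreated control mean, on both duplicate plates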
Each line names hits and unclear results; the compound was inactive in the other large screens (follow-up assays come after a bar, where shown).

COc1cccc2[nH]c3c(N4CCc5ccccc5C4)ncnc3c12	none (no result: TMEM16A act, KCNK3 block)
CCn1c(=O)c(CCC(=O)N2CCOCC2)c(C)c2c(C)nn(-c3ccccc3)c21	none | KCNK9 inh conf inactive | Kir2-1 spec inactive | KCNK9 uninduced inactive
Cc1ccc([C@H]2C(C(=O)O)=CC[C@@H](c3cccc(C)c3)N2S(=O)(=O)c2ccc(C)cc2)cc1	none (no result: TMEM16A act, Kir21 inh, KCNK9 inh, ANO1 block)
COc1ccc(CCNC(=O)c2c(O)c3ccccc3n(C)c2=O)cc1	none | KCNK9 inh conf inactive | Kir2-1 spec inactive | KCNK9 uninduced inactive
CCCC[n+]1ccn(-c2nc3ccccc3nc2[N-]S(=O)(=O)c2cccs2)c1	none
CCn1c2c(c3cc(OCC(C)C)ccc31)CCCC2=O	none | KCNK9 inh conf inactive | Kir2-1 spec inactive | KCNK9 uninduced inactive
COc1ccc(OC)c(CCNC(=O)c2ccc3c(c2)N(Cc2ccc(F)cc2)CCS3)c1	KCNK9 inh -11, KCNK3 block -10 | KCNK9 inh conf 69% | Kir2-1 spec inactive | KCNK9 uninduced 32%
CCN(C(=O)COC(=O)c1cccc(S(=O)(=O)NCc2ccccc2)c1)c1ccccc1	none (no result: Kir21 inh, KCNK9 inh, ANO1 block)
COC(=O)c1sc(NC(=O)C2CCCCC2C(=O)O)c(C(=O)OC)c1C (configuration not stated)	none
COCCN(C(=O)c1ccc(N(C)S(=O)(=O)c2ccc(C)cc2)cc1)c1c(N)n(CC(C)C)c(=O)[nH]c1=O	none (no result: Kir21 inh, KCNK9 inh, ANO1 block)
Cc1[nH]c2ccccc2c1CCN(Cc1cccs1)C(=S)Nc1ccccc1	KCNK9 inh -8.2 | KCNK9 inh conf 34% | Kir2-1 spec inactive | KCNK9 uninduced 31%
CC1S/C(=N/N=C/c2ccco2)N(Cc2ccccc2)C1=O (configuration not stated)	none
Cc1cc(C)nc(NC(=O)c2cc(-c3ccc(C)s3)nc3ccccc23)c1	none
O=C(Nc1ccc(F)cc1F)Nc1sccc1-c1nc2ccccc2s1	KCNK9 inh -11 | KCNK9 inh conf 50% | Kir2-1 spec inactive | KCNK9 uninduced 26%
CCN(CC)c1ccc(CNc2ccc(Br)cn2)cc1	none | KCNK9 inh conf inactive | Kir2-1 spec inactive | KCNK9 uninduced inactive
c1ccc(-c2nnc(CN3CCN(c4ccccc4)CC3)o2)cc1	none
CC1(CCC(=O)N2CCCC(N3CCN(c4cccc(C(F)(F)F)c4)CC3)C2)CC1 (configuration not stated)	none | KCNK9 inh conf inactive | Kir2-1 spec inactive | KCNK9 uninduced inactive
CN(CCCOc1ccccc1Br)Cc1ccccc1	none
O=C(CC(c1ccccc1)c1ccccc1)Nc1ccc(C(=O)O)cc1	none
O=C(CCc1nnc(CCc2ccccc2)o1)NC(c1cccnc1)C(F)(F)F (configuration not stated)	none
Cc1ccc(-c2csc3ncn(CC(=O)OC(C)C)c(=O)c23)cc1	none | KCNK9 inh conf inactive | Kir2-1 spec inactive | KCNK9 uninduced inactive
COc1ccc(NC(=O)CN2CCN(C3c4ccccc4-c4ccccc43)CC2)c(OC)c1	KCNK9 inh -17.4 | KCNK9 inh conf 38.5% | Kir2-1 spec inactive | KCNK9 uninduced 34.5%
CCOc1ccc2ncc(C(=O)c3ccc(OC)cc3)c(N3CCN(CC)CC3)c2c1	none
COc1ccc(N2CCN(C(=O)CSc3nc(C)cs3)CC2)cc1	none
Cc1ccc(Nc2nc(N/N=C/c3c[nH]c4ccccc34)nc(N3CCOCC3)n2)cc1	none
Nc1cc2[nH]c(=O)c3ccccc3c2cc1[N+](=O)[O-]	none (no result: Kir21 inh, KCNK9 inh, ANO1 block)
Cc1ccc(CSC2=NCCN2C(=O)c2ccc([N+](=O)[O-])cc2)cc1	none
Cc1cc(C)n(-c2nc(SCC(=O)O)c3c4c(sc3n2)COC(C)(C)C4)n1	none
CCOC(=O)Cn1c(=NC(=O)CSC(C)=O)sc2ccccc21	KCNK9 inh -8.2 | KCNK9 inh conf 48% | Kir2-1 spec inactive | KCNK9 uninduced 40%
Cc1nn(-c2cc(C(F)(F)F)ccc2Cl)c2nc(C(Cl)(Cl)Cl)[nH]c(=O)c12	ANO1 block 100 | KCNK9 inh conf inactive | Kir2-1 spec inactive | KCNK9 uninduced inactive
COc1ccc(CNS(=O)(=O)c2ccc3c(c2)CC(C)N3C(=O)C2CC2)cc1 (configuration not stated)	none
COC(=O)c1ccc2cc(OC)cc([N+](=O)[O-])c2n1	none (no result: Kir21 inh, KCNK9 inh, ANO1 block)
C(=N\N(Cc1ccccc1)c1ccccc1)/c1cccnc1	KCNK9 inh -12.3 | KCNK9 inh conf 53.5% | Kir2-1 spec inactive | KCNK9 uninduced 26.0%
Cc1ccc(C(=O)OCC(=O)Nc2cc(F)ccc2F)cc1NC(=O)c1ccco1	none
COc1cc(CN2CCCC(N3CCN(c4ccccc4C)CC3)C2)cc(Cl)c1O (configuration not stated)	none | KCNK9 inh conf inactive | Kir2-1 spec inactive | KCNK9 uninduced inactive
Cc1sc2cc3c(c(C(=O)c4ccccc4)[n+]2c1C)-c1cccc2cccc-3c12	Kir21 inh -13, KCNK9 inh -10, ANO1 block 100 (no result: TMEM16A act, KCNK3 block) | KCNK9 inh conf 41% | Kir2-1 spec 64% | KCNK9 uninduced 34%
O=C(NCC1CCCN1S(=O)(=O)c1ccccc1)c1cccc(Cl)c1 (configuration not stated)	none
CSCCC(NS(=O)(=O)c1ccc(Cl)cc1)C(=O)OCc1cccc(Cl)c1 (configuration not stated)	none
CC(NC(=O)C1CCC(C(C)(C)C)CC1)C(c1ccccc1)N1CCOCC1 (configuration not stated)	none | KCNK9 inh conf inactive | Kir2-1 spec inactive | KCNK9 uninduced inactive
NS(=O)(=O)c1ccc(NC(=S)Nc2ccn(Cc3cccc4ccccc34)n2)cc1	none | KCNK9 inh conf inactive | Kir2-1 spec inactive | KCNK9 uninduced inactive
O=C(c1cccc(C(F)(F)F)c1)C1CCCN(C(=O)CN2CCOC2=O)C1 (configuration not stated)	none
Cc1cccc(Nc2nc(N)nc(-c3oc4ccccc4c3C)n2)c1	KCNK9 inh -8.9 | KCNK9 inh conf 35% | Kir2-1 spec inactive | KCNK9 uninduced inactive
CC(=O)Nc1ccc(NC(=O)CC(c2ccccc2)c2ccccc2)cc1	none
O=C(Oc1cccc(C(=S)N2CCOCC2)c1)c1ccccc1	none
O=C(CSc1ncnc2sc3c(c12)CCCC3)c1ccco1	none
O=C(COC(=O)c1nc(Cl)ccc1Cl)NNC(=O)c1cccs1	none
O=c1c2ccccc2nc(SCc2cccc(F)c2)n1Cc1ccco1	KCNK9 inh -16 | KCNK9 inh conf 55% | Kir2-1 spec inactive | KCNK9 uninduced 54%
N#Cc1c(NC(=O)C(=O)NCCCN2CCOCC2)sc2c1CCC2	none

Assay outcomes: PubChem BioAssay, Johns Hopkins Ion Channel Center
